Test [1] addresses T1, Ephrin type-B receptor 1 (Homo sapiens) (UniProt P54762).
T1 sequence (whole entry): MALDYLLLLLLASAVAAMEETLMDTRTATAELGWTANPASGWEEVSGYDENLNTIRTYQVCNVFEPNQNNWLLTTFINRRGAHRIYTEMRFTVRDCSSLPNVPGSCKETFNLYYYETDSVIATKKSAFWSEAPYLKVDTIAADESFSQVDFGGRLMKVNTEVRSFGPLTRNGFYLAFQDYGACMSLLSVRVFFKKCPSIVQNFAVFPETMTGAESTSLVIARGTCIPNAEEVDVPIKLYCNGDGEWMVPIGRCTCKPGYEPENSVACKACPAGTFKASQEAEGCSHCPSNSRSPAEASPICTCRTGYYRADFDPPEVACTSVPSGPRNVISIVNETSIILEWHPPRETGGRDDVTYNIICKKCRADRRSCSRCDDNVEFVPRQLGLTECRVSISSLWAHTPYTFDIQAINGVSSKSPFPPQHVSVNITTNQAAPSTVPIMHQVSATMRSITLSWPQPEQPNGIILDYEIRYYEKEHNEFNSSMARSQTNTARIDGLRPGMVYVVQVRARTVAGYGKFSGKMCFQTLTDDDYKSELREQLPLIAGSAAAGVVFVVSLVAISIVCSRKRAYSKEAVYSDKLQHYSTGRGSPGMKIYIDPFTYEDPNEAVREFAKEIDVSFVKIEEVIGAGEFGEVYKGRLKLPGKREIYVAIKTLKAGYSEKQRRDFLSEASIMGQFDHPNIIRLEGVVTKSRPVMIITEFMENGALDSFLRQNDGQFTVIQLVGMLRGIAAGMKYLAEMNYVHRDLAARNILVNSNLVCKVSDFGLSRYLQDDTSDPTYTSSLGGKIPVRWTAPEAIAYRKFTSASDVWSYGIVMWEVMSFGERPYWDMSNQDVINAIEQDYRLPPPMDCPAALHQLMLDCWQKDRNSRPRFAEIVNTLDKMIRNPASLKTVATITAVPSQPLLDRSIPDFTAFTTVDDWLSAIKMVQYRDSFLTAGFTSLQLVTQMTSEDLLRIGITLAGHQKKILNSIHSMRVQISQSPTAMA
The following applies: at 10 µM.

For test [2], the target named is T2, Ephrin type-B receptor 2 (Homo sapiens) (UniProt P29323).
T2 sequence (whole entry): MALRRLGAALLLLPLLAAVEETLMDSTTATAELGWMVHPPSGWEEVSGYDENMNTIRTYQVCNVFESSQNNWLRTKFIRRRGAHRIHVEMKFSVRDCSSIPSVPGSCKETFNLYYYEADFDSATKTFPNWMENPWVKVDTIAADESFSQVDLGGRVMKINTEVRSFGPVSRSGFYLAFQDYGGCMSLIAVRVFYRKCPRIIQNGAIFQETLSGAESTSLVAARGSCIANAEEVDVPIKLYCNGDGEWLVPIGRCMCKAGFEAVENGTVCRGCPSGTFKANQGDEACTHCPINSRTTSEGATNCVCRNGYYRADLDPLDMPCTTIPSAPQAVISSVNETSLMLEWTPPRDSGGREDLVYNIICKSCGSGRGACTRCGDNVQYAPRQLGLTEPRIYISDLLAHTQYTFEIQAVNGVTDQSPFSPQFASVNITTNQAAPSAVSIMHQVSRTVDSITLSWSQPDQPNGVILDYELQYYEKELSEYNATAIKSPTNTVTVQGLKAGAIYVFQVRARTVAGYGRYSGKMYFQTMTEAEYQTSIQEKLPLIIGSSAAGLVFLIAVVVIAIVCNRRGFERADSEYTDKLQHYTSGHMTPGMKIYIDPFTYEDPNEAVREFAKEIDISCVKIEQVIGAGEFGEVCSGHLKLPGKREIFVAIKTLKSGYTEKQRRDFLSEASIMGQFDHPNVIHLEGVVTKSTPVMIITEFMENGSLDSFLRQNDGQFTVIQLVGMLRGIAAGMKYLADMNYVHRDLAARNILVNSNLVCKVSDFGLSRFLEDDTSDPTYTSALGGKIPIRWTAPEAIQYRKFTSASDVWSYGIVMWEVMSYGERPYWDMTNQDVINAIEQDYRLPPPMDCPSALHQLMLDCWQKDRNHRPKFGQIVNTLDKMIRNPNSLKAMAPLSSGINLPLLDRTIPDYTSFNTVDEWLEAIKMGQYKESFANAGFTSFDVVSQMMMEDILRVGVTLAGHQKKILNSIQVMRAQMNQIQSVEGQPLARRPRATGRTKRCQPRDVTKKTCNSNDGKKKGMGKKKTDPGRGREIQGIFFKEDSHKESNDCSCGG
To be noted: at 1 µM.

The target of test [3] is T2, Ephrin type-B receptor 2 (Homo sapiens). The following applies: at 10 µM.
In test [4] the target is T3, Ephrin type-B receptor 3 (Homo sapiens) (UniProt P54753).
T3 sequence (whole entry): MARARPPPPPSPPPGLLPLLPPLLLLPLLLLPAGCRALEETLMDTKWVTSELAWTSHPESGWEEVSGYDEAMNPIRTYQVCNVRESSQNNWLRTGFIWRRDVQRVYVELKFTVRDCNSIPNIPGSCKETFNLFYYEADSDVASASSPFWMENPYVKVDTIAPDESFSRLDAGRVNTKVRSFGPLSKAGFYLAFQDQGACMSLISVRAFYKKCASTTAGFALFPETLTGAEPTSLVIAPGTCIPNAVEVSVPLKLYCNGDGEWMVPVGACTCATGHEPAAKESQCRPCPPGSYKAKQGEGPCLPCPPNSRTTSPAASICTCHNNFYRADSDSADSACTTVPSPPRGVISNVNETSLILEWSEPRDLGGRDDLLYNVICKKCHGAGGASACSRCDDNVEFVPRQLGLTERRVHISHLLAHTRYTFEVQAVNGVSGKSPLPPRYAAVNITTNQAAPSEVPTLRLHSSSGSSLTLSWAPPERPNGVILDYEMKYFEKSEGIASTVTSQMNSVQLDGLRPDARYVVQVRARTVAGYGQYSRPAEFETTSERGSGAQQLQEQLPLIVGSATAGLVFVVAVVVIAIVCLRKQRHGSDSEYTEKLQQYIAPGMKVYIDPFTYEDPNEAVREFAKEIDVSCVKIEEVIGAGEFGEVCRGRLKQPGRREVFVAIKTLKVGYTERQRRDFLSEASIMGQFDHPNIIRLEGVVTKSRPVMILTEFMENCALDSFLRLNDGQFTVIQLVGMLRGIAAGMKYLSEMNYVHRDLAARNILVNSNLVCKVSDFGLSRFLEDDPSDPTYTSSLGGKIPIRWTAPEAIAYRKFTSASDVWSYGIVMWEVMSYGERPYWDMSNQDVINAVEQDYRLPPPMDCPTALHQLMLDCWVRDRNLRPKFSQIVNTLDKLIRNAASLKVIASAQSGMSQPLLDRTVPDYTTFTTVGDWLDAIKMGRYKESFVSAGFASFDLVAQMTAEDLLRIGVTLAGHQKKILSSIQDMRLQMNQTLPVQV
To be noted: at 1 µM.

Test [5] has as its target T3, Ephrin type-B receptor 3 (Homo sapiens). The following applies: at 10 µM.
Test [6] deals with T4, Ephrin type-B receptor 4 (Homo sapiens) (UniProt P54760).
T4 sequence (whole entry): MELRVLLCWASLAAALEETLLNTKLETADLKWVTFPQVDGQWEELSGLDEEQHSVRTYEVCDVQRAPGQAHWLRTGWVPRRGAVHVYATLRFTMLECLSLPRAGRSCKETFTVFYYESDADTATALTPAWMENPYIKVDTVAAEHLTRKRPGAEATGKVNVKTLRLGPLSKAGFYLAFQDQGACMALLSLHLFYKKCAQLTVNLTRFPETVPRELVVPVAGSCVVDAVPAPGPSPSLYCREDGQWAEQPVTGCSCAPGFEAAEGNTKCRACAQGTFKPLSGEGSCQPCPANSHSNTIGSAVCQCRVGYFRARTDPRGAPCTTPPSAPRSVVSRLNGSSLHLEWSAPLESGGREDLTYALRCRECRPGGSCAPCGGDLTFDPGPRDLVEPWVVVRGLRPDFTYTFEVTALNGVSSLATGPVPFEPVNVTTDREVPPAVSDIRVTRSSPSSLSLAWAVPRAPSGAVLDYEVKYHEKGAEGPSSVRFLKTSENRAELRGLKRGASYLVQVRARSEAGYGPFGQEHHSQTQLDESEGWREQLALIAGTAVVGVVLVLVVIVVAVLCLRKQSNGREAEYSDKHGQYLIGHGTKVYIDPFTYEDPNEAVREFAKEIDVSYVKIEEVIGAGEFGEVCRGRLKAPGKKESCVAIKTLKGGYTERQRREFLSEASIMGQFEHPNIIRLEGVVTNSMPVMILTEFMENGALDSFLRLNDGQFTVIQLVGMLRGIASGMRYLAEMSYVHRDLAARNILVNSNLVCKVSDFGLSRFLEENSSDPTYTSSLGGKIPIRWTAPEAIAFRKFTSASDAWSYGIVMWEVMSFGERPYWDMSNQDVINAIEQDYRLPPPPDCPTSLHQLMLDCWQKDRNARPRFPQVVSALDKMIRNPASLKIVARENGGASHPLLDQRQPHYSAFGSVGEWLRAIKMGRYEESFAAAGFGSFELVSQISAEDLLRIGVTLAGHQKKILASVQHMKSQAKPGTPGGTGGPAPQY
The following applies: at 1 µM.

Test [7] deals with T4, Ephrin type-B receptor 4 (Homo sapiens). The following applies: at 10 µM.
The target of test [8] is Receptor tyrosine-protein kinase erbB-4 (Homo sapiens) (UniProt Q15303). The following applies: at 1 µM.
Test [9] has the same target. To be noted: at 10 µM.
Test [10] concerns the target Focal adhesion kinase 1 (Homo sapiens) (UniProt Q05397). The following applies: at 1 µM.

Chain of Receptor tyrosine-protein kinase erbB-4 (Homo sapiens) (Q15303 whole entry): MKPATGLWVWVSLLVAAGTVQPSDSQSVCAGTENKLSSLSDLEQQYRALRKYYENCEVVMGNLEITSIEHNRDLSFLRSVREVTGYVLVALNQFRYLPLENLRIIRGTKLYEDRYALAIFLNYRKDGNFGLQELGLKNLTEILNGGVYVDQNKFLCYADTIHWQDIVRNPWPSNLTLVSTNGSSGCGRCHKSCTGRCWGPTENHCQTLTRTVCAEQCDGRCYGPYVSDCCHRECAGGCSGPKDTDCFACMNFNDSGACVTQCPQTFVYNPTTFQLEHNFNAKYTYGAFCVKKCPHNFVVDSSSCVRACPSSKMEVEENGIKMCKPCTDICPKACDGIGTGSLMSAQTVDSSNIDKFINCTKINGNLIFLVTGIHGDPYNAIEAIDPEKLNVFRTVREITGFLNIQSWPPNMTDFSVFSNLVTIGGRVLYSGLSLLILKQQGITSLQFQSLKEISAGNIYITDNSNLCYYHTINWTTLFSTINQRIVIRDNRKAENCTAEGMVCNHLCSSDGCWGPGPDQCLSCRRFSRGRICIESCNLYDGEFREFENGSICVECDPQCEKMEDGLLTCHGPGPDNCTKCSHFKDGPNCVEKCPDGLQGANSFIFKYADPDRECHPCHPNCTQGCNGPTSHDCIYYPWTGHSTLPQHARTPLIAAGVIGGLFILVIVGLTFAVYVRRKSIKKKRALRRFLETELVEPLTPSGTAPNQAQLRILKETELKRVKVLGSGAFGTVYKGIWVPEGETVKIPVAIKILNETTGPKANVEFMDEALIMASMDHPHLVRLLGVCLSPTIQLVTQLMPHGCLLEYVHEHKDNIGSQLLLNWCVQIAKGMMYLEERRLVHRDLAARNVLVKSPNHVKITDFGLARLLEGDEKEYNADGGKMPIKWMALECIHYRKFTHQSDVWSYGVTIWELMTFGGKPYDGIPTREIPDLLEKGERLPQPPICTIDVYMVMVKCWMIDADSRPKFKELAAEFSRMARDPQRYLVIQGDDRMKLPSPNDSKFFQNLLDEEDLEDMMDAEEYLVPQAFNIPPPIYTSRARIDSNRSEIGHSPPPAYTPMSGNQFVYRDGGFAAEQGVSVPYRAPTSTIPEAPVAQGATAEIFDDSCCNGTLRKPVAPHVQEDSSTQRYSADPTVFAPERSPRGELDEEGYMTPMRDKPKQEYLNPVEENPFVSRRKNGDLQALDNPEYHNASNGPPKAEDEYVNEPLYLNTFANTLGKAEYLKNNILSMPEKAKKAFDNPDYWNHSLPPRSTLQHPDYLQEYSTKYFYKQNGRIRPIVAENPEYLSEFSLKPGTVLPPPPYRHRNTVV
Chain of Focal adhesion kinase 1 (Homo sapiens) (Q05397 2-1052 limits assumed): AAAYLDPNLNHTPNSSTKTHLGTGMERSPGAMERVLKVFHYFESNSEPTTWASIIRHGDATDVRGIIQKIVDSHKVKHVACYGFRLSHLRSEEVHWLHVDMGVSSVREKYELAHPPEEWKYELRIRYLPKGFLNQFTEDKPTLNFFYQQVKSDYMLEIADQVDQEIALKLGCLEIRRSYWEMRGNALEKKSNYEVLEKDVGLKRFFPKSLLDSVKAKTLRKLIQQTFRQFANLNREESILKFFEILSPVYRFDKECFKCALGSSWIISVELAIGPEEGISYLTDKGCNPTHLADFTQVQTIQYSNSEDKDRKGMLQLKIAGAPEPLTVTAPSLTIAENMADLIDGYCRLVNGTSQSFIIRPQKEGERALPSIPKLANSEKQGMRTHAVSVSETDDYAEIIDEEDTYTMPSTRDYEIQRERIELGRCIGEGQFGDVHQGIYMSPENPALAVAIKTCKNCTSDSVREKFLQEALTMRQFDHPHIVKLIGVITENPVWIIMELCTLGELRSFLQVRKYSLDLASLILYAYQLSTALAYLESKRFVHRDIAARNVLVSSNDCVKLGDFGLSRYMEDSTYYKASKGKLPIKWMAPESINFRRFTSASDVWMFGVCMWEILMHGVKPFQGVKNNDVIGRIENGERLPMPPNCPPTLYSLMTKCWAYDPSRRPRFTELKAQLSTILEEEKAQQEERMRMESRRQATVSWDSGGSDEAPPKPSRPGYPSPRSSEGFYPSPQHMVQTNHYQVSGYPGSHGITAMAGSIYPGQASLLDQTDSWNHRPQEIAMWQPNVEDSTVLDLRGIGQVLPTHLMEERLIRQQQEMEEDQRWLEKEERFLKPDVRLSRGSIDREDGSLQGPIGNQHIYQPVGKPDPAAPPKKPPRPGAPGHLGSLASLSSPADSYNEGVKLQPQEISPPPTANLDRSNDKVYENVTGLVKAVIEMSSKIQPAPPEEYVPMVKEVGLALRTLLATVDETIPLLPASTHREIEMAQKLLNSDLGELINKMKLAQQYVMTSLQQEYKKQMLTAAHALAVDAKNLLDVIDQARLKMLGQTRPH

For orientation: residual activity means the signal under treatment as a percentage of the control signal. Take `Cc1ccc(S(=O)(=O)/C=C/C#N)cc1`: the residual activity in test [1] is 92%; in test [2], 122%; in test [3], 126%; in test [4], 118% (inactive); in test [5], 111%; in [6], 97%. In addition, the residual activity in test [7] stood at 90%; in [8] it was 95%; in [9], 90%; in [10] it was 105%.

These data come from ChEMBL document CHEMBL2218924, “A broad activity screen in support of a chemogenomic map for kinase signalling research and drug discovery” (Biochem J, 2013).
